# An excerpt weighted towards active compounds, which were near 2.9% of everything screened.
# Vif imaging – HIV Vif inhibition; 340,000 tested, 0.35% active; HEK293T cells, Vif self-association by quenched fluorescence, imaging, 24 h; inhibition, % at 7.49 µM; in the data active means inhibition above about 50%, passing the limit was not always enough; inconclusive means no clear call, values can overlap the other calls; inactive means below about 31%
# N-glyco inh – blocks N-linked glycosylation in D54 reporter cells; 360,000 tested, 0.23% active; reporter increase, % at 12.5 µM; D54 ERlucT glycosylation luciferase reporter, 24 h; percent of 100 nM tunicamycin response;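 active means mean luciferase reporter signal, scaled so untreated is 0 and the glycosylation-blocking control 100, at or above a set limit in every replicate; inconclusive means mean reaches the limit but not every replicate does; inactive means mean below the limit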;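 further: luciferase carries N-glycosylation sites so blocking glycosylation raises the light; 0% = median of neutral control wells and 100% = median of 100 nM tunicamycin wells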
# Wnt bcat act – activates Wnt/beta-catenin signaling in a reporter cell assay | 300,000 tested, 1.2% active | activation, % at 9.35 µM | activator, plate reader; in the data active means activation above about 30%, passing the limit was not always enough; inconclusive means no clear call, values can overlap the other calls;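 further: 0% = neutral control wells and 100% = positive control wells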
# MITF TRPM1 HTS – activators of MITF-driven TRPM1 promoter activity in SK-MEL-5 cells; SK-MEL-5 TRPM1-promoter luciferase, 24 h; % of positive control, neutral wells = 0; activation, % at 12.5 µM; 300,000 tested, 0.75% active;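 active means mean activation of at least 80% with every replicate also reaching 80%; inconclusive means mean reaches 80% but some replicate falls short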;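 further: 0% = neutral control wells and 100% = parthenolide positive control wells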
# PvdQ acylase – blocks Pseudomonas aeruginosa PvdQ acylase activity. inhibition, % at 10 µM. purified PvdQ acylase, fluorescence plate reader. 340,000 tested, 0.063% active; in the data active means inhibition above about 30%, passing the limit was not always enough; inconclusive means no clear call, values can overlap the other calls;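 further: 0% = vehicle neutral wells and 100% = reference inhibitor wells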
# esBAF inh – blocks esBAF chromatin remodeling in mouse ES cells; Bmi1-luciferase knock-in reporter, 24 h; 100% = twice the neutral-well signal; reporter increase, % at 12.5 µM; 350,000 tested, 2% active; in the data active means activation above about 40%; inconclusive means no clear call, values can overlap the other calls;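 further: 0% = median of the plate's neutral control wells and 100% = double that signal; a rise in the Bmi1 reporter signal indicates esBAF inhibition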
# Active calls of the source: *; ? = inconclusive; nt = no result given.
SMILES,Vif imaging,N-glyco inh,Wnt bcat act,MITF TRPM1 HTS,PvdQ acylase,esBAF inh
O=c1cc(-c2ccccc2)oc2cc(O)ccc12,-2,0,4,88*,1,?
C=CCn1cccc(C(=O)Nc2ccc(OC)c(Cl)c2)c1=O,14,0,nt,62,-11,56*
O=C(Nc1nnc(CCc2ccccc2)s1)c1cccs1,nt,1,nt,26,-3,46*
O=C(Nc1ccc2c3c(cccc13)CC2)c1ccc(Br)o1,2,2,nt,74,-15,79*
C[C@H](CO)N1C[C@H](C)[C@H](CN(C)C(=O)Nc2cccc3ccccc23)Oc2c(NC(=O)c3nc4ccccc4s3)cccc2C1=O,nt,nt,nt,nt,nt,2
CCc1ccc(/C=N/Nc2ncnc3nc[nH]c23)cc1,11,-13,53*,62,1,8
CCOc1ccc(-c2cc(C(=O)Nc3ccc(F)cc3)[nH]n2)c(C)c1,-15,-1,-4,nt,nt,65*
COc1ccc(CN(C)C[C@@H]2OCCCC[C@@H](C)Oc3ccc(NC(=O)CCC(F)(F)F)cc3C(=O)N([C@@H](C)CO)C[C@H]2C)cc1,nt,nt,nt,nt,nt,0
COc1ccc(-c2csc(NCc3ccco3)n2)cc1C,5,1,nt,?,-10,66*
O=C(/C=C/c1cccs1)NCc1cccs1,-4,0,43*,nt,nt,nt
O=C(Nc1ccc(-c2nc3c(ccc4ccccc43)o2)cc1)c1ccco1,-8,1,10,34,0,50*
COc1ccc(NC(=O)c2onc(C)c2Cl)cc1,2,1,23,47,-6,46*
CCOc1ccccc1C(=O)NCC(=O)OCc1csc(CC(=O)Nc2ccc(C)cc2)n1,1,1,5,25,-15,56*
CCOc1ccc(-n2c(C)cc(C(=O)CCl)c2C)cc1,-1,41*,-1,-70,-10,-1
Cc1ccc(-n2ncc3c(NCc4ccccn4)ncnc32)c(C)c1,-1,-1,nt,18,-11,19
CCC(=O)Nc1cc(C(=O)OCC(=O)c2ccc(Cl)cc2Cl)ccc1C,-22,-1,nt,0,-11,3
Cc1cc(N)n2ncc(-c3ccc(F)cc3)c2n1,18,-3,nt,73,-12,58*
CCc1ccc(NC(=O)c2onc(C)c2Cl)cc1,-4,-6,23,43,-3,54*
c1cnc2nc(-c3ccc4c(c3)OCO4)cn2c1,-4,-1,-2,87*,0,?
CC(C)C#Cc1cnc2c(c1)C(=O)N([C@@H](C)CO)C[C@@H](C)[C@@H](CN(C)C(=O)c1ccccc1F)O2,nt,nt,nt,nt,nt,-5
C[C@H]1CN([C@@H](C)CO)S(=O)(=O)c2ccc(-c3cccnc3)cc2O[C@H]1CN(C)Cc1cccnc1,nt,nt,nt,nt,nt,-6
Cc1ccc(NC(=O)NNC(=O)c2cc3ccccc3cc2O)cc1C,-5,2,-1,0,-11,-4
Cc1ccc(NC(=O)C2CCN(S(=O)(=O)c3ccc(Cl)c(C(F)(F)F)c3)CC2)nc1,-6,2,2,0,-15,14
O=C(N/N=C\c1c(O)ccc2ccccc12)c1ccc(O)cc1,8,-6,0,nt,21,-63
CCN(C[C@@H]1[C@@H](c2ccccc2)[C@H](CO)N1CC1CC1)C(C)=O,nt,nt,nt,nt,nt,2
SMILES,Vif imaging,N-glyco inh,Wnt bcat act,MITF TRPM1 HTS,PvdQ acylase,esBAF inh
O=C(CSc1nc2ccccc2c(=O)n1CCCO)NCc1ccccc1,-2,4,-14,9,0,0
CO[C@H]1CN(C)C(=O)c2cc(NC(C)=O)ccc2OC[C@H](C)N(C(=O)C2CC2)C[C@@H]1C,nt,nt,nt,nt,nt,6
Cc1ccc(-c2nnc(-c3ccc(Br)cc3)o2)o1,-4,0,27,nt,-3,64*
CN1CCN(C(=O)c2ccccc2-c2nc(-c3ccccc3)no2)CC1,6,1,-1,5,-7,48*
CCOC(=O)c1nn(-c2ccc3c(c2)OCCO3)cc1O,6,-7,27,82*,4,1
Cc1noc(C)c1NC(=O)Nc1ccc2c(c1)C(=O)N([C@@H](C)CO)C[C@H](C)[C@H](CN(C)Cc1ccc(Cl)c(Cl)c1)O2,nt,nt,nt,nt,nt,3
COc1cccc(NC(=O)c2ccc(NC(=O)C(C)(C)C)cc2)c1,-9,-1,13,72,14,66*
O=C(NCC[C@@H]1CC[C@@H](NS(=O)(=O)c2cccc(F)c2)[C@@H](CO)O1)C1CCCCC1,nt,nt,nt,nt,nt,6
Cn1c(SCc2cccc(F)c2)nnc1-c1cnccn1,1,7,10,nt,4,9
Cc1cc(C)n(CCNC(=O)c2cc(COc3c(F)cccc3F)on2)n1,52*,1,-1,13,0,-4
Cc1cc(C)n(CC(C)NC(=O)c2cc(COc3c(F)cccc3F)on2)n1 (stereo not given),1,0,-2,-4,-7,nt
Nc1c(N=Nc2ccccc2F)c(=O)[nH]n1-c1ccccc1,-9,0,11,54,-7,69*
COCC(=O)N(C)C[C@@H]1Oc2ncc(C#Cc3cccnc3)cc2C(=O)N([C@H](C)CO)C[C@@H]1C,nt,nt,nt,nt,nt,3
CO[C@@H]1CN(C)C(=O)c2cc(NC(=O)Nc3cccc(F)c3)ccc2OC[C@@H](C)NC[C@@H]1C,nt,nt,nt,nt,nt,3
O=C(CCS(=O)(=O)c1ccc(Cl)cc1)NCCN1C(=O)S/C(=C\c2ccccc2F)C1=O,1,3,0,11,-4,nt
Cn1cccc1C(=O)OCC(=O)Nc1ccc2c(c1)OCO2,4,1,7,1,-12,nt
Cn1c(-c2ccccc2)c(/C=N/NC(=O)c2ccc(O)cc2)c2ccccc21,18,54*,29,1,-13,63*
Cc1ccc(-c2cnc3c(c2)C(=O)N([C@@H](C)CO)C[C@@H](C)[C@H](CN(C)CC2CCCCC2)O3)cc1,nt,nt,nt,nt,nt,-13
CN(C)CCCNC(=O)C[C@@H]1CC[C@@H]2[C@H](COc3ccc(NC(=O)c4ccccc4F)cc3C(=O)N2C)O1,nt,nt,nt,nt,nt,3
O=C(Nc1ccc(NC(=O)C2CC2)cn1)c1ccccc1,-4,-14,15,-4,-14,-27
CCN(CC)S(=O)(=O)c1cccc(NC(=O)CN2C(=O)NC3(CCC(C)CC3)C2=O)c1 (stereo not given),0,32*,-2,20,-7,-4
Cc1ccc(NC(=O)C2CCN(S(=O)(=O)c3ccc4ccccc4c3)CC2)nc1,nt,1,-4,68,-7,58*
O=C(Nc1ccc(Cl)cc1)c1ccc2ncsc2c1,-5,-1,19,64,-12,65*
CC(=O)Nc1cccc(-n2nnc(SCC(=O)c3ccccc3)n2)c1,-4,-1,60*,nt,-15,36

# Screening results as filed in PubChem BioAssay.
